# Results reported in PubChem BioAssay (NCATS).
# Records with an inconclusive call do not appear. Unmarked numbers belong to inactive results. Activity calls are given as the source filed them. The call rests on the fitted dose curve; in most records, active means well fitted inhibition curve with a large enough effect; inconclusive means small, poorly fitted or top-dose-only effect; inactive means flat fitted curve, though single readings scatter.
# System: NIH3T3
# Assay: Cytotoxic Profiling of Annotated Libraries Using Quantitative High-Throughput Screening (AID 1296008); further: nearly all actives have a fitted effect of over 60% in size
# Conditions: Five cell lines viability, CellTiter-Glo ATP luminescence, 48-72 h; max response: stronger effect = lower value
# Method in brief: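 Cells exposed to compounds for 48 or 72 hr at 37 degrees Celsius. Viability read as ATP-coupled luminescence with CellTiter-Glo after 10 min at room temperature.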
# On the % scale 0 is the no-effect control and ±100 the full control effect; potency means the concentration at half of the fitted maximal effect.
SMILES,max response,Potency,outcome
CO[C@H]1C[C@@H]2CC[C@@H](C)[C@@](O)(O2)C(=O)C(=O)N2CCCC[C@H]2C(=O)O[C@H]([C@@H](C)C[C@@H]2CC[C@@H](O)[C@H](OC)C2)CC(=O)[C@H](C)/C=C(\C)[C@@H](O)[C@@H](OC)C(=O)[C@H](C)C[C@H](C)/C=C/C=C/C=C/1C,-0.671%,–,–
COc1cc(/C=C2\CCCN([C@@H](C)c3ccc(F)cc3)C2=O)ccc1-n1cnc(C)c1,-4.02%,–,–
CC(C)S(=O)(=O)NC[C@@H]1CC(c2ccc(N3CCCC3)c(F)c2)=NO1,-14.9%,–,–
NC(=O)c1cnc(N[C@@H]2CCCC[C@@H]2N)nc1Nc1cccc(-n2nccn2)c1,–,23.4 µM (active),–
Nc1nc(Cl)nc2c1ncn2C1OC(CO)C(O)C1F (configuration not stated),–,1.03 µM (active),–
Cc1cc(NC(=O)c2cccc(NC(=O)/C=C/CN(C)C)c2)ccc1Nc1nccc(-c2cccnc2)n1,–,18.4 µM (active),–
COc1ccc(CN2CCN(C(=O)CCNC(=O)c3ccc(C(C)(C)C)cc3)CC2)cc1,3.24%,–,–
CNC1CN(c2ccc3c(=O)c(C(=O)O)cn(-c4nccs4)c3n2)CC1OC (configuration not stated),–,0.211 µM (active),–
OC(c1ccc(-c2ccc(CN3CCN(Cc4ccncc4)CC3)cc2)c(F)c1)(C(F)(F)F)C(F)(F)F,-11.3%,–,–
Cc1cc(-c2cnc(N)c3c(-c4ccc5scnc5c4)csc23)n(C)n1,–,11.6 µM (active),–
CC1CCCC(O)CCC/C=C/c2cc(OS(=O)(=O)O)cc(O)c2C(=O)O1 (configuration not stated),–,–,inactive
COc1cc(OC)c(NC(=O)c2ccc(Cc3cc4c(cc3C)C(C)(C)CCC4(C)C)o2)c(OC)c1,4.87%,–,–
